Lassa entry inh: blocks Lassa virus binding to or entry into cells | Lassa virus pseudotype entry inhibition, cell reporter | Potency, µM (top dose mostly 37.9 µM), inactives show at the highest dose activity change, negative = inhibition, hits mostly inhibitors | actives 1.2% (n = 300,000); calls by dose curve; tested in HEK293 cells; further: potency means the concentration at half of the fitted maximal effect; nearly all actives have a fitted effect of over 50% in size
HCV inh: HCV inhibition; Huh7.5.1 HCVcc-Cre infection, luciferase reporter, 44 h; Potency, µM (top dose mostly 41.8 µM), for inactives: at the highest dose activity change, negative = inhibition, most hits filed as inhibitors; actives 3.4% (n = 340,000); AID 651820; active means well fitted inhibition curve with a large enough effect; inconclusive means small, poorly fitted or top-dose-only effect, or another doubt; inactive means no such curve, though single readings can be large or run the other way; further: potency means the concentration at half of the fitted maximal effect
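Luciferase read-out (15 sec integration) after a 15 min room-temperature substrate step quantifies HCVcc-Cre infection. Cells, 1,000 per well, had compound added 4 h post-plating, then virus at ~0.5 moi, and were cultured 44 h.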
MARV entry inh: inhibitors of Marburg virus binding or cell entry; Marburg virus pseudotyped entry inhibition, cell reporter; Potency, µM (doses to about 37.8 µM), for inactives: at the top dose activity change, negative = inhibition, actives largely listed as inhibitors; actives 1.8% (n = 300,000); AID 540276; calls by dose curve; tested in HEK293 cells; further: potency means the concentration at half of the fitted maximal effect
VACV mCherry inh: vaccinia inhibition (mCherry reporter) | Vaccinia virus mCherry reporter infection, fluorescence | AID 720579 | Potency, µM (series often up to 36.5 µM), for inactives: top-dose activity change, negative = inhibition, usual class: inhibitors | actives 0.63% (n = 310,000); calls by dose curve; tested in A549 cells; further: potency means the concentration at half of the fitted maximal effect; nearly all actives have a fitted effect of over 35% in size
HCMV inh: blocks human cytomegalovirus replication | HFF cells, HCMV-luciferase reporter, 72 h; stronger effect = lower value | activity change, negative = inhibition, % at 57.5 µM | actives 4.5% (n = 410,000) | AID 1259415; in the data active means activity change below about -60%; inconclusive means no clear call, values can overlap the other calls; inactive means above about -39%
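HFF cells seeded 16 h at 37C, treated with compounds, infected with luciferase-reporter HCMV at MOI 1 PFU/cell; luciferase read at 72 h post infection, normalized to buffer-only and Salinomycin controls.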
VACV Venus inh: vaccinia inhibition (Venus reporter) | Vaccinia virus Venus reporter expression, fluorescence | Potency, µM (top dose mostly 36.5 µM), without a hit: at the highest dose activity change, negative = inhibition, most hits filed as inhibitors | actives 0.46% (n = 330,000) | AID 720580; calls by dose curve; tested in A549 cells; further: potency means the concentration at half of the fitted maximal effect; nearly all actives have a fitted effect of over 30% in size
* hit, by the source's call; i = inactive; u = inconclusive; x = no result shown; [ ] = remark or other dose. Hits are enriched below; roughly 7.8% of the tested compounds scored in any of these assays. On the % scale 0 is the no-effect control and ±100 the full control effect.

SMILES	Lassa entry inh	HCV inh	MARV entry inh	VACV mCherry inh	HCMV inh	VACV Venus inh
CC(=O)C1=C(C)N(Cc2ccccc2)C(=O)N[C@@H]1c1cccc(C(F)(F)F)c1	-1.6%	-13.3%	u	-6.0%	-3.2	-14.9%
Cc1nn(C)cc1CNc1nc(C)c(-c2ccn(CC3COc4ccccc4O3)n2)s1 (stereo not drawn)	x	x	x	-8.7%	x	-9.6%
c1ccc2c(c1)nc(Nc1ccc(N3CCCCC3)cc1)c1nncn12	x	u	x	x	-30.7	x
COc1ccc(CCN2C(=O)CSC2=S)cc1OC	u	-0.6%	u	-13.0%	-101.3*	46.1%
NS(=O)(=O)c1ccc(NC(=S)NCc2ccccc2)cc1	9.4%	0.1%	-3.3%	-8.1%	23.3	1.7%
COC(=O)c1ccc(NC(=O)C2CCN(c3ncnc4c3nc3n4CCCCC3)CC2)cc1	-0.9%[46.1 µM]	x	x	i	-22.7	-9.0%
CCN=c1scc(-c2cccs2)n1/N=C/c1cc(OC)ccc1O	u	5.01µM*	u	-1.6%	-95.3*	-13.7%
Cc1ccc(NC(=O)Cc2noc3ccccc23)c(C)c1	18.7%	27.1%	28.0%	-14.8%	-31.8	-10.4%
COc1ccc(OC)c(CN2CCCC(C(=O)c3ccccc3SC)C2)c1 (stereo not drawn)	u	10µM*	2.51µM*	-21.3%	-62.7*	9.5%
CCSc1nc(-c2cccs2)nc2ccccc12	12.7%	3.98µM*	-7.9%[46.1 µM]	-17.6%	-1.5	-9.7%
COc1ccc2cc(CN(Cc3ccco3)C(c3nnnn3C3CCCCC3)C(C)C)c(=O)[nH]c2c1 (stereo not drawn)	7.6%	u	0.4%	x	-23.5	-16.5%
COc1ccc(-n2cc(-c3ccc4c(c3)OCO4)n(CC(=O)Nc3cc(Cl)ccc3C)c2=O)cc1	-2.5%[46.1 µM]	x	u	u	46.3	u
CCC(O)CNC(=O)NC(=C(Cl)Cl)c1ccc(C)c(F)c1 (stereo not drawn)	x	15.8µM*	x	x	-80.5*	x
COc1ccc(CNC(=O)c2cc(-c3ccc(OC)c(OC)c3)nc3n[nH]c(-c4ccc(C)cc4)c23)cc1	-15.6%[46.1 µM]	x	x	u	-97.5*	-22.8%
COC(=O)[C@@H]1CCCN1C(=O)c1cc(NC(=O)C2CCC2)c2c(c1)nc(-c1ccncc1)n2C	x	x	x	-13.5%	x	-7.1%
CCOc1ccc2nc(NC(=O)CN3CCC(n4nnc5cc(F)ccc54)CC3)sc2c1	u	u	u	x	-68.4*	x
COc1cccc(OCc2cc(C3Nc4ccccc4C(=O)N3Cc3ccco3)ccc2OC)c1 (stereo not drawn)	8.91µM*	u	u	-19.7%	-20.9	-0.2%
Cc1nonc1C(=O)N/N=C/c1ccc(O)cc1O	u	u	u	8.91µM*	14.5	u
CCN(CCCNC(=O)Cn1ncc2c(=O)oc3ccccc3c21)c1cccc(C)c1	x	12.6µM*	3.9%	u	-24.5	u
Oc1ccc2c3c1OC1c4[nH]c5ccccc5c4C[C@@]4(O)C(C2)N(CC2CC2)CC[C@]314 (stereo partly drawn)	x	u	x	-7.8%	42.1	-22.1%
CN(c1ccccc1)S(=O)(=O)c1ccc(C(=O)NCc2ccccc2CN2CCCC2)cc1	12.5%	10µM*	u	-16.3%	u	-10.1%
O=C(NCC1CC1)c1ccc2nc(-c3ccoc3)c(-c3ccoc3)nc2c1	x	x	x	18.9%	x	-13.6%
CCCCNC(=O)CSc1nc2ccccc2nc1Cc1ccc(Cl)cc1	17.1%[46.1 µM]	x	x	-13.3%	3.3	-0.1%
COCCNc1nc(NCc2cccc(OC)c2OC)c2sccc2n1	x	x	x	i	-31.4	-9.9%
COc1ccc(Cl)cc1C(=O)Nc1ccc(S(=O)(=O)N2CCCC2)cc1	-1.6%	10.8%	12.9%	-8.1%	-101.5*	-6.7%
CC(=O)c1ccc(-c2ccc3c4c(ccc3c2)OC(CNC(=O)[C@@H]2CCCN2C(C)=O)C4)s1 (stereo partly drawn)	x	x	x	-3.0%	x	-16.7%
COc1cc(-c2nc3n(n2)C(c2ccc(F)cc2)C(C(N)=O)=C(C)N3)cc(OC)c1OC (stereo not drawn)	-1.4%[46.1 µM]	x	7.1%[46.1 µM]	-8.3%	3.4	3.8%
O=C(Nc1ccc(F)cc1F)NC1CCN(Cc2c(F)cccc2Cl)CC1	u	-0.6%	u	-5.2%	-68.3*	-9.7%

Source: PubChem BioAssay
